Among the test systems are HCT-15 colon; HT29 colon; SNB-75 CNS; SNB-19 CNS; U251 CNS; PC-3 prostate; SK-MEL-5 melanoma; UACC-62 melanoma; LOX IMVI melanoma; SK-MEL-28 melanoma; SK-MEL-2 melanoma; EKVX NSCLC; SN12C renal; UO-31 renal; TK-10 renal; ACHN renal; A498 renal; CCRF-CEM leukemia; MOLT-4 leukemia; CAKI-1 renal.
What all share (experiment): NCI-60 one-dose screen, 48 h (100 = growth as untreated, 0 = no growth, -100 = all killed)
Holding throughout (details): 10 µM unless noted

About 83,000 compounds went through this panel and 20% of them were active in at least one assay; those are over-represented in the sample as a whole.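 Single-dose data. Exposure time 48 hours. Values below 10 considered active.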 Unmarked numbers belong to inactive results. Activity calls are given as the source filed them.

The values that follow come from PubChem BioAssay (NCI).

For the compound `O=C(NCCN1CCCC1)c1ccc(-c2nc3ccc4[nH]ncc4c3c3c2CCCC3)cc1`, the growth with HCT-15 colon was 26.1%; in the assay on HT29 colon it was 4.8% (active); with SNB-75 CNS, 33.7%; with SNB-19 CNS, 7.71% (active); with U251 CNS, 10.7%; in the assay with PC-3 prostate it was 8.15% (active). Besides, the growth in the assay on SK-MEL-5 melanoma is 5.04% (active); in the assay on UACC-62 melanoma, 18.4%; in the assay on LOX IMVI melanoma, -89.6% (active); in the assay with SK-MEL-28 melanoma it was 5.05% (active); in the assay on SK-MEL-2 melanoma, 10.1%; in the assay with EKVX NSCLC it was 24%. Moreover, the growth in the assay on SN12C renal was 8.98% (active); in the assay with UO-31 renal it was 43.3%; in the assay with TK-10 renal it was 27.3%; in the assay on ACHN renal, 15.8%; in the assay on A498 renal it was -80% (active); in the assay on CCRF-CEM leukemia it was 9% (active). Besides, the growth in the assay on MOLT-4 leukemia is -26% (active).
Consider `CN1CCN(Cc2ccc(NC(=O)c3cncc(C#Cc4cnc5ccc(OCC6(C)COC6)nn45)c3)cc2C(F)(F)F)CC1`, for which the growth in the assay on HCT-15 colon was -78.6% (active); with HT29 colon, -37.5% (active); in the assay on SNB-75 CNS it was -68.7% (active); with SNB-19 CNS it was -86.1% (active); in the assay with U251 CNS it was -62% (active); in the assay with PC-3 prostate it was -69% (active). Further, the growth in the assay on SK-MEL-5 melanoma was -93.2% (active); with UACC-62 melanoma it was -90.5% (active); in the assay on LOX IMVI melanoma, -93.5% (active); with SK-MEL-28 melanoma, -89.2% (active); in the assay with SK-MEL-2 melanoma, -75.7% (active); in the assay on EKVX NSCLC it was -83.3% (active). Also, the growth in the assay on SN12C renal is -76.2% (active); with UO-31 renal it was -91.8% (active); with TK-10 renal, -73.7% (active); in the assay on ACHN renal, -96.1% (active); with A498 renal, -97.7% (active); in the assay with CCRF-CEM leukemia it was 1.98% (active). The growth with MOLT-4 leukemia was 1.9% (active).
`COc1cc2oc(-c3cccc(C(=O)N[C@@H](CC(C)C)C(=O)OC(C)(C)C)c3)cc(=O)c2c(OC)c1OC`: the growth with HCT-15 colon was 36.9%; with HT29 colon, 83.7%; with SNB-75 CNS, 80.9%; with SNB-19 CNS, 78.3%; in the assay with U251 CNS, 76.1%; with PC-3 prostate it was 58.4%. Moreover, the growth was 74.1% in the assay with SK-MEL-5 melanoma; 51.6% in the assay with UACC-62 melanoma; 46.5% in the assay with LOX IMVI melanoma; 95.9% in the assay on SK-MEL-28 melanoma; 81.6% in the assay on SK-MEL-2 melanoma; 89.7% in the assay on EKVX NSCLC. The growth in the assay on SN12C renal was 57%; with UO-31 renal, 39.6%; in the assay on TK-10 renal it was 95%; with ACHN renal it was 69.7%; in the assay with CAKI-1 renal it was 53.6%; in the assay on CCRF-CEM leukemia it was 40.2%. For the same compound, the growth with MOLT-4 leukemia is 62.1%.
Consider `COc1ccc(NC2=C(Cl)C(=O)c3nc(C)ccc3C2=O)cc1OC`, for which the growth was 82.3% with HCT-15 colon; 110% with HT29 colon; 111% in the assay on SNB-75 CNS; 94.6% in the assay on SNB-19 CNS; 106% in the assay with U251 CNS; 70.6% in the assay with PC-3 prostate. Also, the growth with SK-MEL-5 melanoma is 86.6%; with UACC-62 melanoma it was 71.8%; with LOX IMVI melanoma, -3.09% (active); in the assay on SK-MEL-28 melanoma, 102%; with SK-MEL-2 melanoma it was 100%; in the assay with EKVX NSCLC, 50.8%. Further, the growth was 90.5% in the assay with SN12C renal; 100% in the assay with UO-31 renal; 149% in the assay on TK-10 renal; 95% in the assay on ACHN renal; 82.6% with A498 renal; 15.3% in the assay with CCRF-CEM leukemia. Moreover, the growth in the assay on MOLT-4 leukemia was 69.8%.
Take `O=C1CCC(N2C(=O)c3ccc(NS(=O)(=O)c4ccccc4OC(F)(F)F)cc3C2=O)C(=O)N1` (stereo not drawn): the growth in the assay with HCT-15 colon is 7.77% (active); in the assay on HT29 colon, 78.4%; with SNB-75 CNS it was 58%; in the assay with SNB-19 CNS it was 39.6%; in the assay on U251 CNS it was 75.8%; in the assay with PC-3 prostate it was 46.4%. The growth with SK-MEL-5 melanoma is 45.9%; in the assay with UACC-62 melanoma, 93.3%; in the assay with LOX IMVI melanoma it was 105%; in the assay on SK-MEL-28 melanoma it was 66.8%; in the assay on SK-MEL-2 melanoma, 83.7%; in the assay on EKVX NSCLC, 78.8%. For the same compound, the growth in the assay with SN12C renal was 47.8%; in the assay on UO-31 renal, 3.53% (active); with TK-10 renal, 63.4%; in the assay with ACHN renal, 87.5%; in the assay with A498 renal, 28.5%; with CCRF-CEM leukemia, 13.2%. In the assay with MOLT-4 leukemia, the growth was 2.34% (active).
Consider `COc1c(N2CC3CCCNC3C2)c(F)cc2c(=O)c(C(=O)N/N=C/c3ccc4c(c3)OCO4)cn(C3CC3)c12` (stereo not drawn), for which the growth with HCT-15 colon is 3.7% (active); in the assay on HT29 colon it was -19.2% (active); in the assay on SNB-75 CNS, 102%; with SNB-19 CNS, 80.5%; with U251 CNS, 12.4%; in the assay with PC-3 prostate it was 60.1%. The growth with SK-MEL-5 melanoma is 22.8%; in the assay on UACC-62 melanoma, 90.7%; with LOX IMVI melanoma it was -64.3% (active); in the assay on SK-MEL-28 melanoma, 96.5%; with SK-MEL-2 melanoma, 103%; with EKVX NSCLC it was 66.6%. Besides, the growth was 82.9% in the assay on SN12C renal; 64.9% in the assay on UO-31 renal; 124% in the assay with TK-10 renal; 85.3% with ACHN renal; 105% with A498 renal; 31.7% with CCRF-CEM leukemia. Moreover, the growth with MOLT-4 leukemia is 59.3%.
As to `CC/C(=C/c1cc(OC)ccc1O)c1ccc2cc(OC)ccc2[o+]1`, the growth is 23.9% in the assay on HCT-15 colon; 15.7% with HT29 colon; 48.3% with SNB-75 CNS; 47.3% with SNB-19 CNS; 66.5% in the assay on U251 CNS; 40% in the assay on PC-3 prostate. For the same compound, the growth in the assay on SK-MEL-5 melanoma was 40.7%; in the assay on UACC-62 melanoma, 21.4%; with LOX IMVI melanoma it was 60%; in the assay on SK-MEL-28 melanoma it was 61.8%; in the assay with SK-MEL-2 melanoma, 71.8%; with EKVX NSCLC, 76.3%. The growth in the assay with SN12C renal was 73.9%; in the assay with UO-31 renal, 68.7%; in the assay on TK-10 renal it was 116%; in the assay on ACHN renal, 58.5%; in the assay with A498 renal it was 29.5%; with CCRF-CEM leukemia it was 39.3%. Also, the growth in the assay with MOLT-4 leukemia was 53.4%.
